The record followed here is PubChem BioAssay (Tox21).

A number with no mark means an inactive call. Results filed as inconclusive are left out. The source made the active and inactive calls. Unless noted, the call rests on the fitted dose curve; in most records, active means well fitted curve in the direction sought with a large enough effect in the repeat runs; inconclusive means weak or mixed curves; inactive means no such curve, though single readings can be large; an effect the other way counts as inactive or inconclusive.

Assay [1] is described as follows: qHTS assay to identify small molecule antagonists of the estrogen related receptor (ERR) signaling pathway from Tox21 library - cell viability counter screen (AID 1224834). Further: nearly all actives have a fitted effect of over 30% in size. The procedure, abridged: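 Fluorescence from CellTiter-Fluor gives the viability read-out, taken 30 min after reagent addition. Before that, ERR cells seeded 6 h earlier were incubated with compounds for 17.5 h at 37 C.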

For assay [2], the target named is Luciferin 4-monooxygenase (Photinus pyralis) (UniProt P08659). Briefly: qHTS assay to identify small molecule inhibitors of firefly luciferase (AID 1224835). Further: nearly all actives have a fitted effect of over 25% in size. Further: potency means the concentration at half of the fitted maximal effect. An outline of the steps: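 Quantitative HTS format; KM concentrations of both substrates. Purified P. pyralis FLuc activity quantified from luminescence images.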
Luciferin 4-monooxygenase (Photinus pyralis), sequence (P08659 whole entry, looked up): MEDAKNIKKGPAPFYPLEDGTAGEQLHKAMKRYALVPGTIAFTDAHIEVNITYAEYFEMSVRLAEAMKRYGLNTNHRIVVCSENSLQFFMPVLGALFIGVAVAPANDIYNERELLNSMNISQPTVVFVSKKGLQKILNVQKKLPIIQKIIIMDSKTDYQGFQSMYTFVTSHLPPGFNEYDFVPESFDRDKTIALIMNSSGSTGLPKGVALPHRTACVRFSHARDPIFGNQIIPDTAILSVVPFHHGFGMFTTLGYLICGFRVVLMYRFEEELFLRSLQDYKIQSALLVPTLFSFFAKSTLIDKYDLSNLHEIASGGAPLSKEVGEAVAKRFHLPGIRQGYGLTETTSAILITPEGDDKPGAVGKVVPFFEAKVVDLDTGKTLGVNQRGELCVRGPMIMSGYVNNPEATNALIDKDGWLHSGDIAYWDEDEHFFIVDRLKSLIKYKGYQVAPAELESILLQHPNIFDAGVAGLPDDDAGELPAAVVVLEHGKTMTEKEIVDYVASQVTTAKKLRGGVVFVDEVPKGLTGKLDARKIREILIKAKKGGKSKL
Assay [3] in a line: qHTS assay to identify small molecule agonists of the constitutive androstane receptor (CAR) signaling pathway - cell viability counter screen (AID 1224836). Further: nearly all actives have a fitted effect of over 45% in size. The procedure, abridged: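 HepG2 cells stably carrying hCAR and a CYP2B6-2.2kb reporter; 15-concentration compounds plus PK11195 (final 0.75 uM), 23 hr at 37 C/5% CO2. Viability read by CellTiter-Fluor fluorescence.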
A general note: Quantitative high-throughput screening tests each substance at several concentrations.

The nature of assay [4]: qHTS assay to identify small molecule antagonists of the estrogen related receptor signaling pathway with the pleiotropic PPARgamma coactivator (PGC) from Tox21 10K library - cell viability counter screen (AID 1224840; active means well fitted cell-killing curve with a large enough effect in the repeat runs, not every such curve was filed as active; further: nearly all actives have a fitted effect of over 40% in size). The procedure, abridged:
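PGC/ERR cells, 2,000/well; 6 h pre-incubation 37 C/5% CO2; cpd in DMSO via pin tool; 17.5 h 37 C; CellTiter-Fluor, 30 min; fluorescence.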

The nature of assay [5]: qHTS assay to identify small molecule antagonists of the estrogen related receptor signaling pathway with the pleiotropic PPARgamma coactivator (PGC) from Tox21 10K library (AID 1224841; call rule not given here; further: actives are mostly falling curves and most rising ones were filed inactive; nearly all actives have a fitted effect of over 50% in size). An outline of the steps: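 PGC/ERR cell line, 2,000 cells/well; 6 h pre-incubation 37 C/5% CO2; compounds (DMSO) pinned in; 18 h, 37 C; One-Glo, 30 min RT; luminescence.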
Assay [6] is described as follows: qHTS assay to identify small molecule agonists of the estrogen related receptor signaling pathway with the pleiotropic PPARgamma coactivator (PGC) from Tox21 10K library (AID 1224842). Further: nearly all actives have a fitted effect of over 15% in size. Further: potency means the concentration at half of the fitted maximal effect. The procedure, abridged:
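PGC/ERR reporter cells (NTP line) were seeded 2,000 per well, rested 6 h at 37 C/5% CO2, then pin-dosed with compounds in DMSO for 18 h at 37 C; luciferase read by One-Glo luminescence after 30 min at room temperature.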

Assay [7] has as its target Thyrotropin receptor (Homo sapiens) (UniProt P16473). Briefly: qHTS assay to identify small molecule agonists of the thyroid stimulating hormone receptor (TSHR) signaling pathway (AID 1224843; calls by dose curve; further: nearly all actives have a fitted effect of over 45% in size). The procedure, abridged:
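Cell line HEK293 with TSHR; density 800/well. Exposure 30 min RT. Readout HTRF cAMP (cAMP-d2/anti-cAMP-cryptate), 1 h RT before reading.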

Assay [8] in a line: qHTS assay to identify small molecule agonists of the hypoxia (HIF-1) signaling pathway - cell viability counter screen (AID 1224844; calls by dose curve; further: nearly all actives have a fitted effect of over 50% in size). An outline of the steps:
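ME-180 HRE-bla cells, 2,000/well, 0.5% dialyzed FBS; 5 hr settle, 17 hr compound at 37C/5% CO2; CCF4-AM reporter read first, then CellTiter-Glo luminescence after 30 min RT.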

The nature of assay [9]: qHTS assay to identify small molecule agonists of H2AX (AID 1224845; active means well fitted activation curve with a large enough effect in the signal ratio in the repeat runs, not every such curve was filed as active; the % refers to the signal ratio). The procedure, abridged:
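Wild-type CHO-K1 cells plated overnight, then exposed 3 hr at 37C to compounds at 15 concentrations (0.76% DMSO). Lysed, then HTRF anti-pH2AX(S139)-cryptate/anti-H2AX-d2 detection after 24 hr at room temperature; emissions 665 and 620 nm.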

The nature of assay [10]: qHTS assay to identify small molecule agonists of the hypoxia (HIF-1) signaling pathway (AID 1224846; active means well fitted activation curve with a large enough effect in the signal ratio in the repeat runs, not every such curve was filed as active; the % refers to the signal ratio). The procedure, abridged:
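Cell line: CellSensor HRE-bla ME-180; 2,000 cells/well; 0.5% dialyzed FBS; 5 h preincubation; DMSO compound pin transfer; 17 h, 37C, 5% CO2; CCF4-AM added; bla FRET signal scored for activation.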

Assay [11] is described as follows: qHTS assay to identify small molecule agonists of H2AX - cell viability counter screen (AID 1224847; calls by dose curve; further: top concentration of the series differs between compounds; nearly all actives have a fitted effect of over 30% in size). An outline of the steps: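 CHO-K1 cells plated overnight at 37C, then exposed 3 h at 37C to compounds at 15 concentrations (0.76% DMSO final). Viability by CellTiter-Glo luminescence after 30 min at room temperature.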
The nature of assay [12]: qHTS assay to identify small molecule antagonists of the estrogen related receptor (ERR) signaling pathway from Tox21 library (AID 1224848). Further: nearly all actives have a fitted effect of over 50% in size. The procedure, abridged:
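Screening used an ERR reporter line supplied by NTP, exposed for 18 h at 37 C to library compounds delivered in DMSO. Signal was luciferase luminescence developed with ONE-Glo at room temperature for 30 min.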

Assay [13] is described as follows: qHTS assay to identify small molecule agonists of the estrogen related receptor (ERR) signaling pathway from Tox21 library (AID 1224849; calls by dose curve; further: nearly all actives have a fitted effect of over 15% in size). To be noted: ERR reporter cell line, ONE-Glo luciferase, 18 h; at 92.4 µM (top of the series) unless noted. The procedure, abridged: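 ERR cells, 6 h pre-incubation 37 C/5% CO2; cpd in DMSO pinned; 18 h 37 C; ONE-Glo added, 30 min RT; luminescence read. Agonist mode, qHTS.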

The nature of assay [14]: qHTS RealTime-Glo MT Cell Viability Assay in HepG2 cells - 24 hour (AID 1224867). Further: nearly all actives have a fitted effect of over 50% in size. An outline of the steps:
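Viability was tracked continuously by NanoLuc luminescence from prosubstrate reduced by living HepG2 cells, at successive time points over 40 h of compound exposure. Cells with reagent were preincubated 5 h at 37 °C before compound addition.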

Assay [15] is described as follows: qHTS RealTime-Glo MT Cell Viability Assay in HEK293 cells - 32 hour (AID 1224868). The procedure, abridged:
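Viability tracked continuously by luminescence as live cells reduce a prosubstrate for NanoLuc; HEK293 cells preincubated 5 h, compound-treated at 37 C, and read at 0, 8, 16, 24, 32 and 40 h.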

Assay [16] is described as follows: A CellTox Green Cytotoxicity Assay to monitor cytotoxicity in HEK293 cells - 0 hour (AID 1224869). Further: nearly all actives have a fitted effect of over 50% in size. An outline of the steps: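 Nonlytic real-time cytotoxicity: HEK293 + CellTox Green reagent plated, 5 h preincubation, pintool compound addition (23 nL in DMSO), 37 C for 40 h, fluorescence measured at successive time points.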
Assay [17] can be described thus: qHTS RealTime-Glo MT Cell Viability Assay in HepG2 cells - 40 hour (AID 1224870). Further: nearly all actives have a fitted effect of over 50% in size. An outline of the steps:
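HepG2 cells mixed with RealTime-Glo MT reagents (NanoLuc plus cell-permeant prosubstrate) were seeded at 600 cells/well, incubated 5 h at 37 C/5% CO2, then pinned with compounds in DMSO; nonlytic luminescence tracked viability during 40 h treatment.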

Assay [18] is described as follows: qHTS assay to identify small molecule antagonists of the constitutive androstane receptor (CAR) signaling pathway - cell viability counter screen (AID 1224837). Further: nearly all actives have a fitted effect of over 45% in size. The procedure, abridged:
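HepG2-CYP2B6-hCAR cells, 2500/well, 4 hr pre-incubation; compound titration, 15 conc.; CITCO 50 nM final; 23 hr, 37 C/5% CO2; CellTiter-Fluor, fluorescence intensity.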

Assay [19] has as its target Nuclear receptor subfamily 1 group I member 3 (Homo sapiens) (UniProt Q14994). Briefly: qHTS assay to identify small molecule antagonists of the constitutive androstane receptor (CAR) signaling pathway (AID 1224838).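 Further: HepG2 cells stably expressing hCAR with CYP2B6 luciferase reporter stimulated by CITCO; nearly all actives have a fitted effect of over 40% in size.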 An outline of the steps: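 HepG2-CYP2B6-hCAR cells; 4 h pre-incubation; cpd (15 conc) + CITCO 50 nM final; 24 h, 37 C/5% CO2; ONE-Glo, luminescence.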
Assay [20] shares this target. Put plainly: qHTS assay to identify small molecule agonists of the constitutive androstane receptor (CAR) signaling pathway (AID 1224839). Further: nearly all actives have a fitted effect of over 15% in size. The procedure, abridged:
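HepG2 cells stably co-transfected with hCAR and a CYP2B6-2.2kb luciferase reporter; compounds at 15 concentrations with 0.75 uM PK11195 present. After 24 hr at 37 C, luciferase read by ONE-Glo luminescence.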
On the % scale 0 is the no-effect control and ±100 the full control effect.

Thyrotropin receptor (Homo sapiens), sequence (P16473 whole entry, looked up): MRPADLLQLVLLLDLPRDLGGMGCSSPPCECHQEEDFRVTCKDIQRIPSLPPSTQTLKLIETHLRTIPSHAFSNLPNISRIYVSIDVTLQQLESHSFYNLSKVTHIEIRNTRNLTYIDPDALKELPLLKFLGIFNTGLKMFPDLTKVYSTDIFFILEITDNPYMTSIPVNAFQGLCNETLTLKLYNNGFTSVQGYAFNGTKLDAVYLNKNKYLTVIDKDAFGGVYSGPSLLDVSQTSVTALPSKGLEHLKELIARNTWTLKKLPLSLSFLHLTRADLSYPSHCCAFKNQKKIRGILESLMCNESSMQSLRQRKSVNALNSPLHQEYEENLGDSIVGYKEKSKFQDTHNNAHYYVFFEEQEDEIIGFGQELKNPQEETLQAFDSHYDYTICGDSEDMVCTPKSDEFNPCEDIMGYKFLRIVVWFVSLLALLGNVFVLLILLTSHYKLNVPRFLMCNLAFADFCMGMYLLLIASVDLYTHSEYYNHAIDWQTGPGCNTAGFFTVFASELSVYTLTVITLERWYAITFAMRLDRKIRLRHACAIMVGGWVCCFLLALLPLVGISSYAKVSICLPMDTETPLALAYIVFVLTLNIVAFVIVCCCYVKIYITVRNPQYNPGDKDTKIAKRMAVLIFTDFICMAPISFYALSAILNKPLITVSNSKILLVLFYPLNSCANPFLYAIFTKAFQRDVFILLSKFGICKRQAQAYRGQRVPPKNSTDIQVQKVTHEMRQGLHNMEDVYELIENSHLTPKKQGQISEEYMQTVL
Nuclear receptor subfamily 1 group I member 3 (Homo sapiens), sequence (Q14994 whole entry, looked up): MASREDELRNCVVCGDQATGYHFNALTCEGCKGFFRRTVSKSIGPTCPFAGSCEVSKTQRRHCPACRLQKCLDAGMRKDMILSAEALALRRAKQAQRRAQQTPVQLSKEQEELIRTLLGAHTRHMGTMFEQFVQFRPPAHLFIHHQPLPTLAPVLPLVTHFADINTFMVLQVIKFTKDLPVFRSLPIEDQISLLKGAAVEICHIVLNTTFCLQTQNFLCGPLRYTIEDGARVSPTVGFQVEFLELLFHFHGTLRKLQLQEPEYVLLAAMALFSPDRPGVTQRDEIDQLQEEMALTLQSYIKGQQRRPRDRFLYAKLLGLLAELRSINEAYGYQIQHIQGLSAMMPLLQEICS

Turning to `Nc1ccc(C(=O)Oc2ccccc2)c(O)c1`, the Potency result in assay [1], in [3], in assay [4], in assay [5], in assay [7] and in assay [8] was “inactive” in each case. Also, the Potency entry in assay [9], in assay [11], in assay [12], in [15], in assay [16] and in assay [17] was “inactive” each time. Also, the results for the Potency in assay [2] and in assay [6] were 13.8 µM (active) and 13.3 µM (active), respectively. The compound was classed as inactive in assay [10] and in assay [14]. Besides, the activity change, positive = activation in [13] was 83.9% [at 42.5 µM] (active).

Regarding `O=C(O)COCC(=O)O`, the Potency result in assay [1], in [3], in assay [18], in [19], in assay [20] and in assay [4] was “inactive” in each case. Further, the Potency result in assay [7], in assay [8], in [9], in [11], in [15] and in assay [16] was “inactive” throughout. Further, in assay [17], the Potency entry is “inactive”.

Regarding `Cc1c(Cl)cccc1Nc1ccccc1C(=O)O`, the Potency result in assay [1], in [3], in [18], in [20], in assay [4] and in assay [7] was “inactive” throughout. For the same compound, the Potency entry in [8], in assay [9], in assay [11], in [15], in [16] and in [17] was “inactive” each time. The result in [14] was inactive.

Turning to `CCCCOC(=O)CC#N`, the Potency entry in [1], in [2], in assay [3], in [20], in assay [4] and in assay [7] was “inactive” each time. Moreover, the Potency result in assay [8], in [9], in [11], in [15] and in assay [16] was “inactive” each time. In addition, the compound was classed as inactive in assay [10] and in [14].

`C=CC(=O)OCCCCCCCCCC`: the Potency entry in assay [1], in [3], in [18], in assay [19], in [20] and in assay [4] was “inactive” each time. The Potency result in [5], in assay [6], in assay [7], in assay [8], in [9] and in [11] was “inactive” throughout. Moreover, the Potency entry in assay [12], in assay [15], in assay [16] and in assay [17] was “inactive” in each case. Also, the activity change, positive = activation in assay [13] is 2.6%.

`S=c1[nH][nH]c(=S)s1`: the Potency result in assay [1], in assay [3], in assay [19], in assay [20], in assay [4] and in assay [7] was “inactive” each time. The Potency entry in assay [8], in assay [16] and in assay [17] was “inactive” in each case. In addition, the Potency in [2] is 11.2 µM (active). In addition, the call in assay [10] and in assay [14] was inactive.

Regarding `Cc1ccccc1CCO`, the Potency entry in assay [1], in [2], in assay [3], in assay [4], in assay [5] and in assay [6] was “inactive” each time. For the same compound, the Potency entry in assay [7], in assay [8], in [9], in [12], in [15] and in assay [16] was “inactive” each time. In addition, in assay [17], the Potency entry is “inactive”. Moreover, the outcome in assay [10] and in assay [14] was inactive. The activity change, positive = activation in assay [13] was -1.5%.

As for `CCOc1ccc(NC(C)=O)cc1N`, the Potency entry in [1], in assay [2], in assay [3], in [19], in assay [4] and in assay [5] was “inactive” each time. For the same compound, the Potency result in assay [6], in assay [7], in [8], in [9], in assay [11] and in assay [12] was “inactive” in each case. The Potency entry in assay [15], in assay [16] and in [17] was “inactive” in each case. Moreover, the compound was classed as inactive in assay [10] and in assay [14]. Moreover, the activity change, positive = activation in assay [13] was 8.88%.
